Screening data as filed in PubChem.
NPR1 antag: blocks ANP-stimulated signaling of human Npr1 receptor | P16066 | HEK293 hNpr1 GloSensor cGMP, ANP-stimulated luminescence | Potency, µM (top dose mostly 46.3 µM), usual class: inhibitors | 76,000 tested, 1.6% active | AID 1347048; calls by dose curve; further: nearly all actives have a fitted effect of over 60% in size
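HEK293 cells stably expressing human Npr1 and cGMP GloSensor pGS-40F, loaded 2 h with 2% GloSensor reagent, given compound 30 min at room temperature. Luminescence read before and 20 min after 0.1 nM hNppA.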
3T3 cytotox: cytotoxic compounds in NIH 3T3 cells; NIH 3T3 viability, CellTiter-Glo ATP luminescence, 48-72 h; Potency, µM (titrated, usually from 96.7 µM), hits mostly inhibitors; 94,000 tested, 4.3% active; AID 1345082; further: nearly all actives have a fitted effect of over 55% in size
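Mouse fibroblast NIH 3T3 cells, 400 per well, received compound via pintool and were incubated for 48 or 72 hr prior to CellTiter-Glo ATP luminescence measurement.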
HEK cytotox: HEK 293 cell cytotoxicity; HEK 293 viability, ATP luminescence (CellTiter-Glo), 48-72 h; Potency, µM (series often up to 115 µM), most hits filed as inhibitors; 94,000 tested, 6.6% active; further: nearly all actives have a fitted effect of over 60% in size
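250 HEK 293 cells/well; compound by pintool; incubated 48 or 72 hr at 37 degree Celsius; CellTiter-Glo added, 10 min RT, luminescence imaged.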
GPT2 inhibitor: blocks human glutamate pyruvate transaminase 2; 100,000 tested, 0.25% active; AID 1671188; Potency, µM (titrated, usually from 57.7 µM), hits mostly inhibitors; Recombinant GPT2, coupled pyruvate oxidase/HRP Amplex Red fluorescence; further: nearly all actives have a fitted effect of over 60% in size
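Fluorescence of coupled pyruvate oxidase/HRP/Amplex Red system (50uM Amplex, 30 min, dark) reports pyruvate formed by GPT2. Enzyme reaction: 10ng/uL GPT2, 2mM L-alanine, 250uM a-KG, 30 min room temperature, pH 7.5; 50uM AOA control.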
FLuc inh: Photinus pyralis luciferase inhibition; AID 1347043; Potency, µM (series often up to 115 µM), actives largely listed as inhibitors; 76,000 tested, 2.5% active; purified P. pyralis luciferase, luminescence, biochemical; further: nearly all actives have a fitted effect of over 65% in size
Target sequence (P08659 whole entry, looked up): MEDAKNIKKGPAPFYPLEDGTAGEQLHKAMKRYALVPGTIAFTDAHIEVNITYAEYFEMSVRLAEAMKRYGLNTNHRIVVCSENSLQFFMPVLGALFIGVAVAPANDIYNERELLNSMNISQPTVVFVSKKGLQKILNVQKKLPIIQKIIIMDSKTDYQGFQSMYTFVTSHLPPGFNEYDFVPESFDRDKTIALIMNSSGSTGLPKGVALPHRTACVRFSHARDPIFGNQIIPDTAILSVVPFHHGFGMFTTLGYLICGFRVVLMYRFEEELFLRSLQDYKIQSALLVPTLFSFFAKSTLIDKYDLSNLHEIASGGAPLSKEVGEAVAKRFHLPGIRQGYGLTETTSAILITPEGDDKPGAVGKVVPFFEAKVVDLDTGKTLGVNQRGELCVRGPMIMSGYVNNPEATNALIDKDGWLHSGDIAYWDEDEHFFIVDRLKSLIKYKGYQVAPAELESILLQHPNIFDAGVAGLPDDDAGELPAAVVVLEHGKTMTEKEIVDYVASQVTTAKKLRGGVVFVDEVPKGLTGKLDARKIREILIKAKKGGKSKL
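Cell-free enzyme assay, 10nM P. pyralis luciferase, luciferin and ATP each at 10uM. Inhibition profiled over a 6-point titration, read as luminescence.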
Numbers stand for hits; n = inactive; u = inconclusive; x = not tested or not shown; ! = a repeat was not active. Compounds with a hit are over-represented: about 10% of the library has one in this group of screens. Unless noted, the call rests on the fitted dose curve; in most records, active means well fitted curve in the direction sought with a large enough effect; inconclusive means small, poorly fitted or top-dose-only effect, or another doubt; inactive means no such curve, though single readings can be large; an effect the other way counts as inactive or inconclusive.

SMILES | NPR1 antag | 3T3 cytotox | HEK cytotox | GPT2 inhibitor | FLuc inh
COc1cc(OC)c(OC)cc1CN1CCc2nc(N(C)C)[nH]c(=O)c2CC1 | n | n | n | n | n
O=C(CCC1CCN(C(=O)[C@H]2C[C@@H]3C=C[C@H]2C3)CC1)N1CCC(Cc2ccccc2)CC1 | u | u | 45µM | u | n
CN(C)c1ccc(-n2cnc3cccnc32)cc1 | n | u | u | n | 35.5µM
Cc1nc(CN2C[C@H](C(=O)NCc3cccc(F)c3)C[C@@H]2c2ccc(F)cc2)cs1 | n | u | 89.1µM | n | n
COc1ccc(CN2CCNc3cc(Nc4ccccc4)ncc3C2)cc1 | n | u | 70.8µM | n | n
O=C(NCCc1ccc(Cl)cc1)C1CCCN(c2nccc(Nc3ccccc3F)n2)C1 (centres undefined) | x | 25µM | 22µM | n | x
O=C(C1CCN(c2nc3ncccc3o2)CC1)N1CCC(Cc2ccccc2)CC1 | x | u | u | n | x
CNC(=O)c1cc(C)nc2onc(C3CCCN(C(=O)c4ccccc4)C3)c12 (centres undefined) | x | n | n | x | x
Cc1cnc(CC2CCCN(C(=O)NC(C)(C)C)C2)n1Cc1ccc(F)cc1 (centres undefined) | n | n | u | n | n
Cc1ccccc1CC(=O)N1CCN(c2cc(-c3ccc(Cl)cc3)[nH]n2)CC1 | u | n | u | n | n
CC(C)CCNC(=O)c1cnc2c(c1)N(C(=O)Cc1ccc(C(C)C)cc1)CCC2 | n | 100µM | 100µM | n | n
COCc1ccc2c(c1)c(OC(C)(C)C(=O)N1CCOCC1)nn2Cc1cccnc1 | n | 31.6µM | n | n | n
O=C(c1ccccc1)N1CCC2(C1)C(=O)N(Cc1ccccc1)c1ccccc12 (centres undefined) | n | u | u | n | n
CN1c2cc(C(=O)Nc3ccc4c(c3)OCCO4)ccc2C(=O)N2CCCCCC21 (centres undefined) | n | u | u | n | 13µM
COC(=O)C1=C(C)N=C2SC=C(CC(=O)N3CCCCC3C)N2C1c1ccc(OC)cc1 (centres undefined) | n | u | u | n | n
O=C(NC1CCN(c2cc(-c3ccccc3)[nH]n2)CC1)c1ccc(Cl)cc1 | n | 20µM | u | n | n
CC1(c2cccnc2)N(CC2CC2)C(=O)OC12CCN(C(=O)c1cccc(O)c1)CC2 (centres undefined) | n | 35.5µM | n | n | n
CN1c2cc(C(=O)Nc3cccc(OC(F)(F)F)c3)ccc2C(=O)N2CCCCCC21 (centres undefined) | n | n | u | n | n
CSc1ccc(NC(=O)c2ccc3c(c2)N(C)C2CCCCN2C3=O)cc1 (centres undefined) | n | u | u | n | 45µM
CCc1ccccc1NC(=O)c1cc2c(s1)CN(C(C)C)C2 | n | u | u | n | n
COCCN1C(=O)CCc2cc(NC(=O)c3ccc(C)c(C)c3)ccc21 | n | u | u | n | u
CCCNC(=O)N1CCCC(c2nc(CCOc3ccc(F)cc3)no2)C1 (centres undefined) | x | u | u | n | x
COc1cccc(NC(=O)N2CCC(Cn3cc(C4CCCC4)nn3)CC2)c1 | n | u | n | u | u
Cc1ccc([S+](=O)([O-])N2CCN(C(=O)c3nc4cccnc4n(Cc4ccccc4)c3=O)CC2)cc1 | x | n | n | n | x
COC(=O)CNC(=O)c1cn2cc(-c3ccc(C)cc3)sc2n1 | x | n | u | u | x
SMILES | NPR1 antag | 3T3 cytotox | HEK cytotox | GPT2 inhibitor | FLuc inh
COc1ccccc1Nc1ccnc(N2CCCC(C(=O)NCc3ccc(F)cc3)C2)n1 (centres undefined) | x | 20µM | 14µM | n | x
CC(C)CN1C(=O)c2cccn2CC1CN (centres undefined) | u | n | n | n | n
CC(C)(O)CCc1cccc(C(=O)NCc2ccccc2Cn2cccn2)c1 | n | 22.4µM | n | n | n
Cc1ccsc1C(=O)N1CCC2(CC1)NCCc1c2[nH]c2ccccc12 | n | n | 45µM | n | n
Cc1nn(-c2ccccc2)c2c1C(C)N(C1CCN(C(=O)c3ccc(F)cc3)CC1)C2=O (centres undefined) | x | 35µM! | u | x | x
Cc1ncc2n1C(=O)N(C1CCN(C(=O)Nc3ccc(Cl)cc3)CC1)C2 | u | n | u | n | n
CC(C)c1noc(-c2cccn3c(CNC(=O)c4cc(F)ccc4Cl)nnc23)n1 | n | n | n | n | n
COc1ccc(CNC(=O)c2noc(-c3ccc4c(c3)OCO4)n2)cc1 | n | u | u | n | 32µM
Cn1nc(-c2ccncc2)cc1NC(=O)C(C)(C)C | x | n | n | n | x
CCC(=O)Nc1ccc(C2(C(=O)N3CCCC(C)C3)CCCCC2)cc1 (centres undefined) | n | n | u | u | n
NCc1ccc(-c2ccc(F)cc2)cc1 | x | 89.1µM | 100µM | n | x
COc1ccccc1-c1cccc(CN2CCC(NC(=O)Cc3ccc(C(F)(F)F)cc3)CC2)c1 | x | 11µM | 11µM | n | x
O=C(C1CCOCC1)N1CCC(Oc2ccccc2-c2nc(-c3ccccc3)no2)C1 (centres undefined) | n | u | 32µM | n | n
CC(NC(=O)CCc1conc1-c1ccccc1)c1ccc(F)cc1 (centres undefined) | n | n | u | n | 18µM
Cc1nc(N2CCC(C(=O)NCc3ccc4c(c3)OCO4)CC2)cc(C(F)(F)F)n1 | u | u | u | n | 89µM
COCCN1C(=O)c2ccccc2C(C(=O)Nc2nc3c(s2)CCC3)C12CCCC2 (centres undefined) | n | n | n | n | n
COc1ccc(-c2cc(N3CCC(NC(=O)c4ccc(Cl)cc4)C3)n[nH]2)cc1 (centres undefined) | n | u | u | n | n
COC1C(=O)N(c2cccc(F)c2)C12CCN(S(=O)(=O)Cc1ccccc1F)CC2 (centres undefined) | n | n | 39.8µM | n | n
COc1ccccc1Nc1ccnc(N2CCC(N[S+](=O)([O-])c3c(C)noc3C)CC2)n1 | x | u | u | n | x
COc1ccccc1CC(=O)N1CCCc2ncc(C(=O)Nc3cccnc3)cc21 | n | n | u | n | n
COc1cccc(Nc2ncc(-c3cccc(N(C)C)c3)c3c2OCC3)c1 | u | u | n | n | u
COc1ccc(Nc2ccnc(N3CCC(C(=O)NCc4ccc(F)cc4)CC3)n2)cc1 | x | 40µM | u | n | x
